The values below come from PubChem BioAssay (EPA / NIEHS).

Assay [1] concerns the target Estrogen receptor beta (Homo sapiens) (UniProt Q92731). Put plainly: OT_ER_ERbERb_1440: Odyssey Thera (OT) 24-hour HEK293T Protein-Complementation Assay for Estrogen Receptor-beta/-beta Homodimer (AID 2283380).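 Note: fluorescence gain from ER beta LBD homodimer complementation read by laser scanning cytometry; scored as signal increase over DMSO baseline for both agonists and antagonists.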 In short, it runs like this: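 HEK293T cells stably expressing human ER-beta LBD (aa 310-547) PCA homodimer pair, dosed 24 h; formaldehyde-fixed, Draq5-stained. Readout: increase in nuclear (agonist) or nuclear plus cytoplasmic (antagonist) fluorescence intensity versus DMSO, gain-of-signal fitting.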

For assay [2], the target named is Estrogen receptor (Homo sapiens) (UniProt P03372). Put plainly: OT_ERa_GFPERaERE_0480: Odyssey Thera (OT) 8-hour HeLa Transcription Induction Assay for Estrogen Receptor (AID 2283381; active = hit-call score of the fitted dose curve at least 0.9, where 1 is the maximum; inactive = score below 0.9). The procedure, abridged: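 HeLa cells expressing GFP reporter under estrogen response element, imaged 8 h after dosing. GFP induction quantified by high-content fluorescence microscopy image analysis; gain of signal fitted versus DMSO.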
Chain of Estrogen receptor (Homo sapiens) (P03372 whole entry, looked up): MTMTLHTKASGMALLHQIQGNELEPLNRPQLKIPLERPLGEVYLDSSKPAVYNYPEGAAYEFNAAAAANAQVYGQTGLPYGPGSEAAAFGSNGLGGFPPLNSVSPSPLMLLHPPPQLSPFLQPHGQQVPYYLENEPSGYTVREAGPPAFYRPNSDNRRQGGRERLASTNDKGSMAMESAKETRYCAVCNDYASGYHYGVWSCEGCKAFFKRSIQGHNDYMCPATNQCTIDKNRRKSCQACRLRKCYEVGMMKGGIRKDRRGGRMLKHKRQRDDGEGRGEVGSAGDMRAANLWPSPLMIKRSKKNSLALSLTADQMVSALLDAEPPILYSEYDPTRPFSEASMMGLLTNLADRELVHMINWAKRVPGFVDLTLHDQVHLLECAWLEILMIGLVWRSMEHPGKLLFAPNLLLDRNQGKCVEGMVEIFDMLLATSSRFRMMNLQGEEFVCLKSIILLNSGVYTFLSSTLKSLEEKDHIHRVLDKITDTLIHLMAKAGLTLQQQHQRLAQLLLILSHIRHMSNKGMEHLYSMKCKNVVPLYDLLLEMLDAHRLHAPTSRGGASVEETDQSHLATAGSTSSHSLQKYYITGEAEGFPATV

Assay [3] has the same target. The assay can be described thus: OT_ERa_GFPERaERE_0120: Odyssey Thera (OT) 2-hour HeLa Transcription Induction Assay for Estrogen Receptor (AID 2283382). In short, it runs like this:
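HeLa cells were dosed for 2 h, then GFP reporter induction was quantified by fluorescence microscopy with high-content image analysis. Gain of signal fitted against DMSO baseline.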

Assay [4] has as its target Retinoic acid receptor RXR-alpha (Homo sapiens) (UniProt P19793). Put plainly: OT_NURR1_NURR1RXRa_0480: Odyssey Thera (OT) 8-hour HEK293T Protein Complementation Assay for Nurr1/retinoid X receptor (RXR) (AID 2283385). In short, it runs like this:
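HEK293T cells expressing Nurr1 and RXRα fused to reporter fragments (protein-fragment complementation); fluorescence measured 8 h after dosing. Gain of signal fitted relative to DMSO.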

The target is the same in assay [5]. Put plainly: OT_NURR1_NURR1RXRa_1440: Odyssey Thera (OT) 24-hour HEK293T Protein Complementation Assay for Nurr1/retinoid X receptor (RXR) (AID 2283386). The procedure, abridged:
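HEK293T protein-fragment complementation of Nurr1 and RXRα fused to reporter fragments; compounds 24 h. Fluorescence gain from reconstituted reporter fitted versus DMSO.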

Assay [6] addresses Peroxisome proliferator-activated receptor gamma (Homo sapiens) (UniProt P37231). Put plainly: OT_PPARg_PPARgSRC1_0480: Odyssey Thera (OT) 8-hour Protein-Complementation Assay for Peroxisome Proliferator-activated Receptor Gamma / SRC-1 Co-activator (AID 2283387).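 Note: nuclear to cytoplasmic split Venus YFP fluorescence ratio reporting PPARg SRC-1 interaction.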 The procedure, abridged:
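Protein-fragment complementation in HEK293T: Venus YFP halves (residues 1-158, 159-239, mutated to IFP1/IFP2) fused to PPARg/SRC-1. 8 h exposure; N/C ratio at 488 nm; DMSO negative control.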

Assay [7] has the same target. The assay can be described thus: OT_PPARg_PPARgSRC1_1440: Odyssey Thera (OT) 24-hour Protein-Complementation Assay for Peroxisome Proliferator-activated Receptor Gamma/ SRC-1 Co-activator (AID 2283388).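 Note: nuclear to cytoplasmic ratio of reconstituted Venus YFP fluorescence in fixed imaged cells.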 In short, it runs like this:
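Protein-fragment complementation between PPARg and coactivator SRC-1 was measured by fluorescence imaging in transiently transfected HEK293T cells after 24 h treatment. Signal was quantified as N/C ratio in the 488 nm channel, with DMSO as negative control.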

A short description of assay [8]: CEETOX_H295R_11DCORT: CeeTox H295R High-throughput Steroidogenesis Assay for 11-Deoxycortisol (11DCORT) (AID 2283432; active = hit-call score of the fitted dose curve at least 0.9, where 1 is the maximum; inactive = score below 0.9). As to conditions: actives raise or lower the signal. The procedure, abridged:
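Adrenal carcinoma line H295R, run per OECD 456 with minor changes, was forskolin-stimulated (10 uM, 48 h) before a 48 h chemical exposure at 0.1% DMSO. Secreted 11-deoxycortisol was quantified by HPLC-MS/MS.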

Assay [9] in a line: CEETOX_H295R_OHPREG: CeeTox H295R High-throughput Steroidogenesis Assay for OH-Pregnenolone (OHPREG) (AID 2283434; active = hit-call score of the fitted dose curve at least 0.9, where 1 is the maximum; inactive = score below 0.9). As to conditions: actives raise or lower the signal. The procedure, abridged:
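Human adrenal H295R cells were prestimulated 48 h with 10 uM forskolin, then exposed 48 h to chemical in 0.1% DMSO. Medium 17alpha-hydroxypregnenolone was quantified by HPLC-MS/MS after MTBE extraction; bidirectional fitting versus DMSO baseline.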

The nature of assay [10]: CEETOX_H295R_OHPROG: CeeTox H295R High-throughput Steroidogenesis Assay for OH-Progesterone (OHPROG) (AID 2283435; active = hit-call score of the fitted dose curve at least 0.9, where 1 is the maximum; inactive = score below 0.9). As to conditions: actives raise or lower the signal. The procedure, abridged:
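H295R adrenal cells prestimulated 48 h with 10 uM forskolin, then exposed 48 h to chemical (0.1% DMSO final). 17alpha-hydroxyprogesterone in medium quantified by HPLC-MS/MS; bidirectional fit versus DMSO, with MTT viability measured in the same wells.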

Assay [11] in a line: CEETOX_H295R_CORTISOL: CeeTox H295R High-throughput Steroidogenesis Assay for Cortisol (AID 2283438; active = hit-call score of the fitted dose curve at least 0.9, where 1 is the maximum; inactive = score below 0.9;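 note: cortisol secreted into medium quantified by LC-MS/MS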). To be noted: actives raise or lower the signal. In short, it runs like this: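 Forskolin-primed H295R cells (10 uM, 48 h) treated 48 h with test chemical in 0.1% DMSO. Cortisol in medium quantified by MTBE extraction and HPLC-MS/MS; bidirectional fit vs DMSO, MTT viability in same wells.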

A short description of assay [12]: CEETOX_H295R_DOC: CeeTox H295R High-throughput Steroidogenesis Assay for DOC (AID 2283439; active = hit-call score of the fitted dose curve at least 0.9, where 1 is the maximum; inactive = score below 0.9). To be noted: actives raise or lower the signal. In short, it runs like this: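 H295R cells prestimulated 48 h with 10 uM forskolin, then exposed 48 h to test chemical (0.1% DMSO final). Medium 11-deoxycorticosterone measured by HPLC-MS/MS after MTBE extraction; bidirectional fit vs DMSO, viability checked by MTT in same wells.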

Assay [13] in a line: CEETOX_H295R_ESTRADIOL: CeeTox H295R High-throughput Steroidogenesis Assay for Estradiol (AID 2283440; active = hit-call score of the fitted dose curve at least 0.9, where 1 is the maximum; inactive = score below 0.9;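 note: estradiol secreted into medium quantified by LC-MS/MS after dansyl derivatisation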). To be noted: actives raise or lower the signal. The procedure, abridged: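 Estradiol secreted into the medium was measured by tandem mass spectrometry after liquid-liquid extraction and dansylation. Human H295R cells had been forskolin-primed (10 uM, 48 h) before a 48 h chemical exposure with 0.1% DMSO.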

A short description of assay [14]: CEETOX_H295R_ESTRONE: CeeTox H295R High-throughput Steroidogenesis Assay for Estrone (AID 2283441; active = hit-call score of the fitted dose curve at least 0.9, where 1 is the maximum; inactive = score below 0.9;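 note: estrone secreted into medium measured by LC-MS/MS after dansyl derivatization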). As to conditions: actives raise or lower the signal. In short, it runs like this: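 H295R cells prestimulated 48 h with 10 uM forskolin, then exposed 48 h to chemicals in 0.1% DMSO final; estrone in medium extracted with MTBE, dansyl-derivatized, quantified by HPLC-MS/MS; bidirectional fitting versus DMSO, viability by MTT.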

The nature of assay [15]: CEETOX_H295R_PROG: CeeTox H295R High-throughput Steroidogenesis Assay for Progesterone (PROG) (AID 2283442; active = hit-call score of the fitted dose curve at least 0.9, where 1 is the maximum; inactive = score below 0.9;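 for AC50: human H295R adrenal cells primed with 10 µM forskolin before dosing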). To be noted: actives raise or lower the signal. The procedure, abridged:
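Steps: seed H295R cells and let them adhere overnight; prime 48 h with 10 uM forskolin; dose with compound in DMSO at 0.1% final for 48 h; extract medium steroids with MTBE; measure progesterone by LC-MS/MS. MTT viability was run in the same wells.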

Read-out in assay [16]: Tumor necrosis factor receptor superfamily member 6 (Homo sapiens) (UniProt P25445)
Put plainly: LTEA_HepaRG_FAS: Life Technologies and Expression Analysis (LTEA) Assay for Fas cell surface death receptor (FAS) using HepaRG (AID 2283447; active = hit-call score of the fitted dose curve at least 0.9, where 1 is the maximum; inactive = score below 0.9). To be noted: mRNA level, 48 h; actives raise or lower the signal. The procedure, abridged:
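Differentiated human HepaRG cells, pre-cultured 48 h, were exposed in duplicate for 48 h to 8-point half-log concentrations (top 100 uM, 0.5% DMSO) in serum-free induction medium; FAS mRNA measured by qRT-PCR, normalized to ACTB/GAPDH/POLR2A, bidirectional fit versus DMSO.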

Read-out in assay [17]: Fatty acid synthase (Homo sapiens) (UniProt P49327)
Put plainly: LTEA_HepaRG_FASN: Life Technologies and Expression Analysis (LTEA) Assay for Fatty Acid Synthase (FASN) using HepaRG (AID 2283448; active = hit-call score of the fitted dose curve at least 0.9, where 1 is the maximum; inactive = score below 0.9). As to conditions: mRNA level, 48 h; actives raise or lower the signal. The procedure, abridged: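 Differentiated HepaRG cells in serum-free induction medium exposed 48 h in duplicate to eight half-log concentrations, top 100 uM, 0.5% DMSO. FASN mRNA by qRT-PCR normalised to ACTB, GAPDH, POLR2A; bidirectional fit versus DMSO.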

The structures appear in SMILES notation. Inconclusive results are not listed. Some structures have more than one record in an assay (separate samples or runs), and their calls can disagree. Calls of active or inactive are those of the source. Rule for the calls, unless noted: active = hit-call score of the fitted dose curve at least 0.9, where 1 is the maximum; inconclusive = response in the unintended direction; inactive = score below 0.9.

Chain of Estrogen receptor beta (Homo sapiens) (Q92731 whole entry, looked up, the tested form may be a part): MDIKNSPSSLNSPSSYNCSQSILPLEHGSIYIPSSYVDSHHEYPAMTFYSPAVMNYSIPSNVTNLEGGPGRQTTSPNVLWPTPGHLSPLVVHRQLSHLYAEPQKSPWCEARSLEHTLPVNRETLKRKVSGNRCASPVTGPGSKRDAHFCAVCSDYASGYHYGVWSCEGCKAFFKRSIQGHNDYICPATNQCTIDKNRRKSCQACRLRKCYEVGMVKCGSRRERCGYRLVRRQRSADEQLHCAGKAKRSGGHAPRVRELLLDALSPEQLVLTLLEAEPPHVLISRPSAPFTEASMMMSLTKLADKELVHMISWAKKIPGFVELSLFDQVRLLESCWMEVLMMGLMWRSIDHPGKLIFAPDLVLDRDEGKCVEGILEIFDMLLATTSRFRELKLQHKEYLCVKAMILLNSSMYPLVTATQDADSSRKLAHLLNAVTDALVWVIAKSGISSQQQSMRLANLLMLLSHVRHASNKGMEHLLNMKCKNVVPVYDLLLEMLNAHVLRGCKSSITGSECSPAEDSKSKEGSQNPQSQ
Chain of Peroxisome proliferator-activated receptor gamma (Homo sapiens) (P37231 whole entry, looked up, the tested form may be a part): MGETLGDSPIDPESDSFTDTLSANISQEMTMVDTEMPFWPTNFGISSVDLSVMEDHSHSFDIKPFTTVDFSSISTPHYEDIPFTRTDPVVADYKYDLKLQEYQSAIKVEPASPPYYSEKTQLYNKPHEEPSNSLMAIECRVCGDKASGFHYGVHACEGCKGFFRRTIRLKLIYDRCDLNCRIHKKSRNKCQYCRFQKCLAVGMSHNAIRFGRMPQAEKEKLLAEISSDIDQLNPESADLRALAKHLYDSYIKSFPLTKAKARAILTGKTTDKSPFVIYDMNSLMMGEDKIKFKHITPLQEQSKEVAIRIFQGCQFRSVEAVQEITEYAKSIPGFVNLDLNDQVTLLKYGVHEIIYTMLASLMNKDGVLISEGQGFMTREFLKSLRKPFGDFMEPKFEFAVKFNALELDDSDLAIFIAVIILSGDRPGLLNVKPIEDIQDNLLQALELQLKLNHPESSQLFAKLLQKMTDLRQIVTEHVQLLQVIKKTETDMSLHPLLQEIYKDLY
Chain of Retinoic acid receptor RXR-alpha (Homo sapiens) (P19793 whole entry, looked up, the tested form may be a part): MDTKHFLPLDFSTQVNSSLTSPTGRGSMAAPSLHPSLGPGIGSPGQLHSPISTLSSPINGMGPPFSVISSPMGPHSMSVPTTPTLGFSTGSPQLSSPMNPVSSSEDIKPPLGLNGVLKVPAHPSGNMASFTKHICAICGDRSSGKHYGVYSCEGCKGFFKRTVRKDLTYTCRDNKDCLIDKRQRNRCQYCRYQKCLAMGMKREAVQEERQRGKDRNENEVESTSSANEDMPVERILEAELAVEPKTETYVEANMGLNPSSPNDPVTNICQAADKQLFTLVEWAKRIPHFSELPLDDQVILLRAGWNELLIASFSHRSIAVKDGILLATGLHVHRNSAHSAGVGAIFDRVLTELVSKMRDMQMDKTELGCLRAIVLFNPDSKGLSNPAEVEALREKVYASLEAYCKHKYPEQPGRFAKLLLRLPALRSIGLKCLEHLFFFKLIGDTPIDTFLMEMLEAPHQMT
Chain of Fatty acid synthase (Homo sapiens) (P49327 whole entry, looked up): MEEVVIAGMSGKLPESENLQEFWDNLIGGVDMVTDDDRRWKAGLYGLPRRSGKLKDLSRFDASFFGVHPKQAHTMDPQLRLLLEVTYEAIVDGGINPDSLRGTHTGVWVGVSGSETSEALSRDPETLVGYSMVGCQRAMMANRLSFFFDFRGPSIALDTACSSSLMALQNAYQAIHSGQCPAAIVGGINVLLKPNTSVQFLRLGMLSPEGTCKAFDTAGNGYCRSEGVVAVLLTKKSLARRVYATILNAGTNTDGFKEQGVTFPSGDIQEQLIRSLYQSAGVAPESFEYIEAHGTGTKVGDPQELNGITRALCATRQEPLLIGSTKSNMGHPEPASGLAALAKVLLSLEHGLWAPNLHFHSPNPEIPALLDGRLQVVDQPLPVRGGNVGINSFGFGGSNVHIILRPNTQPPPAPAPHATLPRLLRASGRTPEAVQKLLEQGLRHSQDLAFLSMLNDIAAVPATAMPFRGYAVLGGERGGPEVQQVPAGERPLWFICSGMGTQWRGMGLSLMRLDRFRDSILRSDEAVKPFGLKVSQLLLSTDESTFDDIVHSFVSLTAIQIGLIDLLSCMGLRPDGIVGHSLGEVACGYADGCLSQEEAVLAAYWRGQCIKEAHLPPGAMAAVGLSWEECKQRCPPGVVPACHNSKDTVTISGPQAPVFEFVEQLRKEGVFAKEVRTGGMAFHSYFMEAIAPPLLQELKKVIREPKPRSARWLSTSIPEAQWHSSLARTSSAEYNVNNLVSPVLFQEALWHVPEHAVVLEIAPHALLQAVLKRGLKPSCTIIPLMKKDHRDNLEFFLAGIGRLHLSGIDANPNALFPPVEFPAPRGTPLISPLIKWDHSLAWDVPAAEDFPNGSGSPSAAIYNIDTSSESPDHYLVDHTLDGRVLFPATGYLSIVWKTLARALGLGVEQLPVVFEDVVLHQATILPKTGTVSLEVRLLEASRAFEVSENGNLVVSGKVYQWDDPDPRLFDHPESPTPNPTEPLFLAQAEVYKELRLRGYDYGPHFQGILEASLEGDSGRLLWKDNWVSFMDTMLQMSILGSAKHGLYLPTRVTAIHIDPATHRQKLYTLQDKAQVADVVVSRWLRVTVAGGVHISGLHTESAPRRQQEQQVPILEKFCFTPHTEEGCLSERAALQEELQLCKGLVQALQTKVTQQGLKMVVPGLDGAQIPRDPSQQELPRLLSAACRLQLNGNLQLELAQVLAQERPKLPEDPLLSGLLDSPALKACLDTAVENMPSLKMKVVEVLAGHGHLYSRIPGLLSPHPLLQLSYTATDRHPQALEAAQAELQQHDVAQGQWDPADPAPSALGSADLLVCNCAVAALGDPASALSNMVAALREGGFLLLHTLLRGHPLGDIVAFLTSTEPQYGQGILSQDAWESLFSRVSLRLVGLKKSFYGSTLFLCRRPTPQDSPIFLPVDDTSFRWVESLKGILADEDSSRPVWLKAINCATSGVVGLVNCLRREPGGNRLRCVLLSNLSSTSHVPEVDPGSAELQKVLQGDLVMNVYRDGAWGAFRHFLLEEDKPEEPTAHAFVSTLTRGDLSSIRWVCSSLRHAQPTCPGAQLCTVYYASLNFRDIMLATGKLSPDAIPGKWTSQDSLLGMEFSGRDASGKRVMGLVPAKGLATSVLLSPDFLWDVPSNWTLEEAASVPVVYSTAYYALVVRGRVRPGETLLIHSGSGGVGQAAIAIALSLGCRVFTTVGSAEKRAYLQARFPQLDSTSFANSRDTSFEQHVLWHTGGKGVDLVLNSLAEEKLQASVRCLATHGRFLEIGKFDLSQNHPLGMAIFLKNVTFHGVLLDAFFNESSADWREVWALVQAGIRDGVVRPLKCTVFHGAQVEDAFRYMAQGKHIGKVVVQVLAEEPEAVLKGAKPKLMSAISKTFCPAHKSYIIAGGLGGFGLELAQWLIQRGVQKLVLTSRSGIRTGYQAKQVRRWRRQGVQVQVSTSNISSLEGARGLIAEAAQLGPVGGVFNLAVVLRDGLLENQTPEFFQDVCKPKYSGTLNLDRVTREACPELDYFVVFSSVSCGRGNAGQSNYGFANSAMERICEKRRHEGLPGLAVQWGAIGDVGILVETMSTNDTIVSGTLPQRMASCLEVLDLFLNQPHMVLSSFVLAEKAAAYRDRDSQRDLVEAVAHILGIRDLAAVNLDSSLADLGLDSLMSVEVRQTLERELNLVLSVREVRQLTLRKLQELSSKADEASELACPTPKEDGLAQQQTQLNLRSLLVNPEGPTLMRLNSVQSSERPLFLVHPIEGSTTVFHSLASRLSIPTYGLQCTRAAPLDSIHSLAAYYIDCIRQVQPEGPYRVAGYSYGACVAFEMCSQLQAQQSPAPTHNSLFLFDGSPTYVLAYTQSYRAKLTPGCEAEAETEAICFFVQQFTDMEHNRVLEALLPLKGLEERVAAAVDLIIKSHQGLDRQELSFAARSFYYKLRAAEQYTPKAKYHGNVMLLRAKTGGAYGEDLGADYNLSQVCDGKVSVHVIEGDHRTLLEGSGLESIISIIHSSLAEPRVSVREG

Broadly, the AC50 is the midpoint of the concentration-response curve, whichever way the signal moves. As to `Nc1ccccc1N`, the call in assay [1], in [2], in [3], in [4], in [5] and in assay [6] was inactive. The compound was classed as inactive in [7], in [8], in assay [9], in assay [10], in [11] and in assay [12]. Besides, the compound was classed as inactive in assay [13], in assay [14] and in assay [15]. The AC50 in assay [16] was 50 µM (active); in assay [17], 71.4 µM (active).
Turning to `COCCOC[C@H](CC1(C(=O)NC2CCC(C(=O)O)CC2)CCCC1)C(=O)Oc1ccc2c(c1)CCC2` (stereo partly specified), the compound was called inactive in assay [1], in assay [2], in [3], in [4], in assay [5] and in assay [6]. Moreover, the call in [7], in [16] and in [17] was inactive.
Consider `CC(C)(C)c1cc(O)c(C(C)(C)C)cc1O`, for which the compound was called inactive in [1], in assay [2], in [3], in [4], in assay [5] and in assay [6]. Besides, the compound was classed as inactive in assay [7]. Besides, the AC50 is 33.3 µM (active) in assay [5], 81.7 µM (active) in assay [16] and 50 µM (active) in assay [17].
Regarding `CCCCCCOCCO`, the compound was called inactive in assay [1], in assay [2], in assay [3], in [4], in [5] and in [6]. For the same compound, the call in assay [7], in assay [16] and in assay [17] was inactive.
For the compound `CCCCc1ccc2c(n1)[C@@H](c1ccc(OC)cc1C[C@H](C)C(=O)O)[C@H](C(=O)O)[C@H]2c1ccc2c(c1)OCO2`, the outcome in [1], in assay [2], in [3], in assay [4], in [5] and in [6] was inactive. Further, the compound was called inactive in [7], in assay [16] and in [17].
For the compound `NS(=O)(=O)c1cc2c(cc1Cl)NCNS2(=O)=O`, the result in assay [1], in assay [2], in assay [3], in assay [4], in [5] and in assay [6] was inactive. The compound was called inactive in assay [7], in assay [16] and in [17].
Regarding `O=c1c(O)c(-c2ccc(O)c(O)c2)oc2cc(O)cc(O)c12`, the AC50 in assay [1] is 19.2 µM (active); in assay [3], 23.4 µM (active). Besides, the result in [2], in [4], in assay [5], in assay [6], in assay [7] and in assay [16] was inactive. Also, in assay [17], the call was inactive.
Turning to `CCCCCCCCCCCCCCCCCC(=O)O`, the outcome in [2], in assay [3], in [4], in assay [5], in assay [6] and in assay [7] was inactive. In addition, the outcome in assay [16] and in [17] was inactive.
As to `Cc1nc(C)nc(N2C[C@@H](C)N(c3ccnc([C@@H](C)O)n3)[C@@H](C)C2)n1`, the result in assay [2], in assay [3], in assay [4], in assay [6], in assay [7] and in assay [8] was inactive. The call in assay [9], in assay [10], in assay [11], in assay [12], in [15] and in assay [16] was inactive. Further, the result in assay [17] was inactive.
`CN1CCCC1=O`: the call in [1], in [2], in assay [3], in [5], in assay [6] and in [7] was inactive. In addition, the compound was classed as inactive in [16] and in assay [17].
On to `CCCc1cc(=O)[nH]c(=S)[nH]1`, for which the result in [2], in [3], in assay [4], in assay [5], in assay [6] and in assay [7] was inactive. Further, the compound was classed as inactive in assay [16] and in assay [17].
With `Nc1ccc2c(c1)C(=O)c1ccccc1C2=O`, the compound was called inactive in assay [2], in [3], in assay [6], in assay [7], in assay [8] and in assay [9]. The call in [11], in [12] and in assay [16] was inactive. Besides, the AC50 in assay [10] was 7.84 µM (active); in assay [15], 6.71 µM (active); in [17] it was 2.86 µM (active).
